Bioassay records deposited in PubChem by National Center for Advancing Translational Sciences (NCATS).
An excerpt weighted towards active compounds, which were near 12% of everything screened.
HP1b chromo inh – inhibitors of HP1-beta chromodomain binding to methylated histone tails; AlphaScreen HP1-beta / biotin-H3K9me3 peptide binding; Potency, µM (highest dose often 114 µM), for the others: at the highest dose activity change, negative = inhibition, most hits filed as inhibitors; AID 540317; 390,000 tested, 0.56% active; P83916; note: nearly all actives have a fitted effect of over 70% in size
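HP1-beta protein (50 nM final) preincubated 30 min at room temperature with biotinylated H3(1-18)K9me3 peptide (50 nM) in PBS pH 7.4, 0.01% Tween-20, then compound added for 30 min. AlphaScreen streptavidin donor/nickel chelate acceptor beads (10 ug/mL final), 30 min dark, luminescence read.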
Sfp inh – Sfp phosphopantetheinyl transferase inhibition; Q9F4F7; Biochemical Sfp PPTase activity, qHTS; Potency, µM, for the others: largest response in the series, negative = inhibition, actives largely listed as inhibitors; 310,000 tested, 3.5% active; AID 1490;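 note: the enzyme is Sfp with the accession as filed and its product quenches rhodamine fluorescence; 0% = enzyme reaction without inhibitor and -100% = no enzyme wells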
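Fluorescence-quenching assay with 15 nM Sfp, 5 uM rhodamine-CoA and 12.5 uM BHQ-2-labelled ybbR peptide in pH 7.6 Hepes/MgCl2 buffer. Enzyme was pre-incubated with compound for 15 min at room temperature. Rate was taken from the 30-min fluorescence change (525/598 nm).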
BAZ2B block – BAZ2B (human) inhibition; Q9UIF8; AlphaScreen BAZ2B-H3K14Ac peptide displacement; Potency, µM (doses to about 114 µM), for the others: at the highest dose activity change, negative = inhibition, usual class: inhibitors; 360,000 tested, 4.4% active; AID 504333; note: % is set by controls: 0 for no effect and ±100 for the full control effect; nearly all actives have a fitted effect of over 60% in size
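In this displacement format the biotinylated H3(5-23) peptide acetylated at Lys14 serves as ligand at 50 nM, with BAZ2B at 50 nM in PBS pH 7.4 containing 0.01% Tween-20. Donor and acceptor beads are 10 ug/mL final.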
PLK1 PBD inh – blocks phosphopeptide binding to human PLK1 polo-box domain | Potency, µM, for inactives: max response, negative = inhibition, actives largely listed as inhibitors | 360,000 tested, 2.8% active | Plk1 PBD binding of FITC phosphopeptide, fluorescence polarization | P53350; note: series mostly up to about 57 µM; % is set by controls: 0 for no effect and ±100 for the full control effect; nearly all actives have a fitted effect of over 65% in size
JMJD2A Tudor – inhibitors of human JMJD2A Tudor domain; AID 504339; 390,000 tested, 4.4% active; Potency, µM (top dose mostly 114 µM), inactives show at the top dose activity change, negative = inhibition, most hits filed as inhibitors; AlphaScreen JMJD2A-Tudor / H3K4me3 peptide binding; O75164; note: % is set by controls: 0 for no effect and ±100 for the full control effect; nearly all actives have a fitted effect of over 50% in size
G9a inh – G9a (human) methyltransferase inhibition; G9a H3K9 monomethylation, AlphaScreen, 2 h; Potency, µM (series often up to 102 µM), without a hit: at the top dose activity, negative = inhibition, hits mostly inhibitors; 350,000 tested, 8.8% active; note: % is set by controls: 0 for no effect and ±100 for the full control effect; nearly all actives have a fitted effect of over 75% in size
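Quantitative HTS format: methyltransferase activity on a biotin-tagged H3K9 peptide is measured by AlphaScreen, using a rabbit anti-monomethyl-H3K9 antibody with streptavidin donor and anti-IgG acceptor beads. Final levels are 20 nM enzyme, 500 nM peptide, 20 uM SAM; 2 h RT.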
An asterisk follows results filed as active; [ ] = remark or other dose. Calls come from the whole dose curve; as a rule, active = well fitted curve in the direction sought with a large enough effect; inconclusive = small, poorly fitted or top-dose-only effect, or another doubt; inactive = no such curve, though single readings can be large; an effect the other way counts as inactive or inconclusive. Potency is the fitted concentration of half-maximal effect.

Screening COc1ccccc1N(CC(=O)N1CCN(c2ccccc2)CC1)S(=O)(=O)c1ccc(C)cc1 returned HP1b chromo inh inconclusive, Sfp inh 5%, BAZ2B block -31%, PLK1 PBD inh -8%, JMJD2A Tudor -31% and G9a inh inconclusive.
COc1cc(N/N=C(\C)c2ccc(N)cc2)nc(-c2ccccc2)n1 was read as HP1b chromo inh 3%, Sfp inh 15%, BAZ2B block 32µM*, PLK1 PBD inh 2%, JMJD2A Tudor -34% and G9a inh 45µM*.
COC(=O)C(Cc1ccc(O)cc1)NC(=O)CCOc1ccc(OC)cc1 (stereo not given) was read as HP1b chromo inh 38%, Sfp inh 24%, BAZ2B block -5%, PLK1 PBD inh -12%, JMJD2A Tudor -10% and G9a inh 13%[59 µM].
CCc1ccc2[nH]c(C(=O)Nc3ccc(Br)c(C)n3)cc2c1 was read as HP1b chromo inh 36%, Sfp inh 2%, BAZ2B block -20%, PLK1 PBD inh -1%, JMJD2A Tudor -25% and G9a inh 45µM*.
For c1ccc(-n2nc3c(ccc4cnnc43)[nH]2)cc1 the results were HP1b chromo inh -6%, Sfp inh -10%, BAZ2B block 50µM*, PLK1 PBD inh -30%, JMJD2A Tudor 16%[11.4 µM] and G9a inh 18µM*.
`COC(=O)C1SCC2C(=O)N(Cc3ccc(Cl)c(Cl)c3)CC(=O)N21` (stereo not given) gave HP1b chromo inh 10%, Sfp inh 1%, BAZ2B block -14%, PLK1 PBD inh 19µM*, JMJD2A Tudor inconclusive and G9a inh -26%.
CCOc1c(Br)cc(Br)cc1/C=C1\SC(N)=NC1=O was read as HP1b chromo inh 10%, Sfp inh -12%, BAZ2B block inconclusive, PLK1 PBD inh 2% and JMJD2A Tudor 25µM*.
For COc1ccccc1/C=C/CN1CC(C)OC(C)C1 (stereo not given) the results were HP1b chromo inh inconclusive, Sfp inh -12%, BAZ2B block 45µM*, PLK1 PBD inh -3%, JMJD2A Tudor 3.2µM* and G9a inh inconclusive.
COc1ccc2c(c1)c(=O)oc1cc(O)ccc12 was read as HP1b chromo inh 20%, Sfp inh 0%, BAZ2B block 1%, PLK1 PBD inh -9%, JMJD2A Tudor -8% and G9a inh 0%[12.7 µM].
For CCOC(=O)CN1C(=O)C(O)=C(C(C)=O)C1c1ccccc1 (stereo not given) the results were HP1b chromo inh 7%, Sfp inh 9%, BAZ2B block 79µM*, PLK1 PBD inh -2%, JMJD2A Tudor inconclusive and G9a inh -37%[2.33 µM].
CS(=O)(=O)c1ccc([C@H](O)[C@H](CO)NC(=O)C(Cl)Cl)cc1 was read as Sfp inh 11% and G9a inh 28%[21.5 µM].
Screening O=Cc1cc2cc3c(cc2nc1Cl)OCCO3 returned HP1b chromo inh 59%, Sfp inh 2%, BAZ2B block -2%, PLK1 PBD inh 5%, JMJD2A Tudor -2% and G9a inh -3%.
`CCC(=O)Nc1ccc(N2CCC(C)CC2)cc1` gave HP1b chromo inh 25%, Sfp inh 3%, BAZ2B block -7%, PLK1 PBD inh -6%, JMJD2A Tudor -16% and G9a inh 8.9µM*.
Screening CCN(Cc1ccccc1)C(=O)c1nn(-c2ccc(OC)cc2)c(=O)c2c1c1ccccc1n2C returned HP1b chromo inh 31%, Sfp inh 5%, BAZ2B block 2%, PLK1 PBD inh -10%, JMJD2A Tudor -17% and G9a inh -27%[59 µM].
COCc1cc(C)nc(SCC(=O)Nc2ccccc2C)c1C#N was read as HP1b chromo inh inconclusive, Sfp inh 4%, BAZ2B block -5%, PLK1 PBD inh 3µM*, JMJD2A Tudor -28%[11.4 µM] and G9a inh -1%.
`COc1cc(OC)c2c(C)cc(=O)oc2c1C(CCN1CCN(c2ccccc2)CC1)c1ccc2c(c1)OCO2` (stereo not given) gave HP1b chromo inh inconclusive, Sfp inh -5%, BAZ2B block 25µM*, PLK1 PBD inh -20%, JMJD2A Tudor 28µM* and G9a inh -5%[12.7 µM].
Cc1cc(C(=O)NCCCN2CCN(C3CCCCC3)CC2)n(-c2ccccc2)n1 was read as HP1b chromo inh 19%, Sfp inh -12%, BAZ2B block -3%, PLK1 PBD inh -15%, JMJD2A Tudor -22% and G9a inh -27%.
`O=C(CN1CCN(C(=O)c2ccco2)CC1)Nc1ccc(Cl)c(S(=O)(=O)N2CCOCC2)c1` gave HP1b chromo inh 24%, Sfp inh -1%, PLK1 PBD inh -3%, JMJD2A Tudor -5% and G9a inh 56µM*.
For Cc1nn(C)cc1C(=O)Nc1cc(Oc2ccc(Cl)cc2)cc([N+](=O)[O-])c1 the results were HP1b chromo inh inconclusive, Sfp inh 1%, BAZ2B block 2%, PLK1 PBD inh 27µM*, JMJD2A Tudor inconclusive and G9a inh -7%[59 µM].
`CCCNS(=O)(=O)c1ccc(NC(=O)c2ccccn2)cc1` gave HP1b chromo inh 16%, Sfp inh -5%, BAZ2B block 0%, PLK1 PBD inh 3%, JMJD2A Tudor 20µM* and G9a inh -7%.
For CCOC(=O)CNC(=O)CSc1nnc(NC(=O)c2ccc(C)cc2)s1 the results were HP1b chromo inh 18%, Sfp inh 15%, PLK1 PBD inh -9%, JMJD2A Tudor -14% and G9a inh -44%.
CCOC(=O)C1=NOC(COc2ccccc2C=O)C1 (stereo not given) was read as HP1b chromo inh -5%, Sfp inh 24%, BAZ2B block 10%, PLK1 PBD inh 27µM*, JMJD2A Tudor inconclusive and G9a inh 3%.
CC(=O)c1ccc(N2CCN(S(=O)(=O)c3ccc4c5c3CC(=O)N5CC(C)S4)CC2)cc1 (stereo not given) was read as HP1b chromo inh 17%[57 µM], Sfp inh -7%, BAZ2B block -21%[57.1 µM], PLK1 PBD inh -8%, JMJD2A Tudor -18% and G9a inh 45µM*.
Screening CC1CCC2C(=O)OC(Cc3ccccc3)CN2C1c1ccc(Br)cc1 (stereo not given) returned Sfp inh 11%.
C=CCn1c(C(CCCC)CC(O)COCCC)n[nH]c1=S (stereo not given) was read as HP1b chromo inh 44%, Sfp inh -17%, BAZ2B block 14%, PLK1 PBD inh -2%, JMJD2A Tudor -3% and G9a inh inconclusive.
C=CCn1c(C2CCCCC2)n[nH]c1=S was read as HP1b chromo inh 20%, Sfp inh 10%, BAZ2B block -21%, PLK1 PBD inh -15%, JMJD2A Tudor 5.6µM* and G9a inh 20µM*.
Nc1nc2ccccc2n1Cc1ccc(Cl)c(Cl)c1 was read as HP1b chromo inh 35%, Sfp inh -26%, BAZ2B block -4%, PLK1 PBD inh 2% and JMJD2A Tudor -19%.
